# Data from PubChem BioAssay (NCATS).
# Records with an inconclusive call do not appear. Calls of active or inactive are those of the source. Unless noted, calls follow the shape of the dose curve; as a rule, active = well fitted cell-killing curve with a large enough effect; inconclusive = small, poorly fitted or top-dose-only effect, or effect the other way; inactive = no such curve, though single readings can be large or run the other way.
# What was measured:
# [1] = Quantitative High-Throughput drug screen in 47 multiple myeloma cell lines against the NCATS MIPE library collection: RPMI8226_ATCC cell viability assay (AID 1919871); also: potency is read from the fitted curve at half-maximal effect; nearly all actives have a fitted effect of over 30% in size
# In short: (§1)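 Inhibition of viability over 48 h was scored by ATP content (CellTiter-Glo) in 500-cell wells. Zero and full viability were defined by media-only and DMSO-only wells.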
# [2] = qHTS for identification of novel therapeutic agents for treatment of microphthalmiaassociated transcription factor (MiT) renal cell carcinoma (RCC) (AID 1963991; calls by dose curve; also: potency is read from the fitted curve at half-maximal effect;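 as to z-score: curves scaled with 100% = DMSO viability and 0% = empty wells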); settings: CellTiter-Glo, 48 h; for Potency: active = Z-AUC below -0.8 in all three lines; for z-score: stronger effect = lower value
# In short: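 UOK109/UOK124/UOK145 (TFE3 fusions, three partners); 500 cells/well; MIPE v4.0, 1912 cpds, 11 conc.; 48 h, 37 C; CellTiter-Glo, 15 min RT; lum. Norm.: DMSO 100%, empty 0%.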
# [3] = Quantitative High-Throughput drug screen in 47 multiple myeloma cell lines against the NCATS MIPE library collection: KMS34_JCRB cell viability assay (AID 1918985); also: potency is read from the fitted curve at half-maximal effect; nearly all actives have a fitted effect of over 40% in size
# In short: as §1
# [4] = Quantitative High-Throughput drug screen in 47 multiple myeloma cell lines against the NCATS MIPE library collection: OCIMY7_PLB cell viability assay (AID 1918987); also: potency is read from the fitted curve at half-maximal effect; nearly all actives have a fitted effect of over 65% in size
# In short: as §1
# [5] = Quantitative High-Throughput drug screen in 47 multiple myeloma cell lines against the NCATS MIPE library collection: OCIMY5_PLB cell viability assay (AID 1918988); also: potency is read from the fitted curve at half-maximal effect; nearly all actives have a fitted effect of over 65% in size
# In short: as §1
# [6] = Quantitative High-Throughput drug screen in 47 multiple myeloma cell lines against the NCATS MIPE library collection: OPM1_PLB cell viability assay (AID 1918989); also: potency is read from the fitted curve at half-maximal effect; nearly all actives have a fitted effect of over 40% in size
# In short: as §1
# [7] = Quantitative High-Throughput drug screen in 47 multiple myeloma cell lines against the NCATS MIPE library collection: SKMM1_PLB cell viability assay (AID 1919863); settings: SKMM1 myeloma viability, CellTiter-Glo ATP, 48 h; viability: stronger effect = lower value; also: potency is read from the fitted curve at half-maximal effect; nearly all actives have a fitted effect of over 35% in size
# In short: as §1
# [8] = Quantitative High-Throughput drug screen in 47 multiple myeloma cell lines against the NCATS MIPE library collection: U266_ATCC cell viability assay (AID 1919864); also: potency is read from the fitted curve at half-maximal effect; nearly all actives have a fitted effect of over 35% in size
# In short: as §1
# [9] = Quantitative High-Throughput drug screen in 47 multiple myeloma cell lines against the NCATS MIPE library collection: XG6_PLB cell viability assay (AID 1919865); also: potency is read from the fitted curve at half-maximal effect; nearly all actives have a fitted effect of over 40% in size
# In short: as §1
# [10] = Quantitative High-Throughput drug screen in 47 multiple myeloma cell lines against the NCATS MIPE library collection: VP6_DJ cell viability assay (AID 1919867); also: potency is read from the fitted curve at half-maximal effect; nearly all actives have a fitted effect of over 40% in size
# In short: as §1
# [11] = Quantitative High-Throughput drug screen in 47 multiple myeloma cell lines against the NCATS MIPE library collection: UTMC2_PLB cell viability assay (AID 1919868); settings: CellTiter-Glo ATP luminescence, 48 h; viability (% of DMSO control): at 45.8 µM (top of the series) unless noted; also: potency is read from the fitted curve at half-maximal effect; nearly all actives have a fitted effect of over 55% in size
# In short: as §1
# [12] = Quantitative High-Throughput drug screen in 47 multiple myeloma cell lines against the NCATS MIPE library collection: PCM6_Riken cell viability assay (AID 1919870); also: potency is read from the fitted curve at half-maximal effect; nearly all actives have a fitted effect of over 30% in size
# In short: as §1
# [13] = Quantitative High-Throughput drug screen in 47 multiple myeloma cell lines against the NCATS MIPE library collection: OPM2_DSMZ cell viability assay (AID 1919872); also: nearly all actives have a fitted effect of over 30% in size; also: potency is read from the fitted curve at half-maximal effect
# In short: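 Primary qHTS used for cherry-picking: cells at 500/well, library compounds for 48 h (37C, 5% CO2), luminescent ATP assay.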
# [14] = Quantitative High-Throughput drug screen in 47 multiple myeloma cell lines against the NCATS MIPE library collection: KMS11_JCRBsus cell viability assay (AID 1919873); also: potency is read from the fitted curve at half-maximal effect; nearly all actives have a fitted effect of over 50% in size
# In short: as §1
# [15] = Quantitative High-Throughput drug screen in 47 multiple myeloma cell lines against the NCATS MIPE library collection: KMS28BM_JCRB cell viability assay (AID 1919874); also: potency is read from the fitted curve at half-maximal effect; nearly all actives have a fitted effect of over 35% in size
# In short: as §1
# [16] = qHTS drug screen for cell cycle checkpoint inhibitors in PARPi-resistant BRCA-mutant ovarian cancer cell lines. (AID 1963452; calls by dose curve); settings: PEO1/OlaR viability, CellTiter-Glo luminescence, 96 h, stronger effect = lower value
# In short: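 PEO1, PEO4 and PEO1/OlaR ovarian cancer cells, 600 per well, exposed 96 h at 37C to a dilution series. Viability read by CellTiter-Glo luminescence, normalized to DMSO and empty wells; activity summarized as Z-AUC.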
# [17] = Quantitative High-Throughput drug screen in 47 multiple myeloma cell lines against the NCATS MIPE library collection: PE2_PLB cell viability assay (AID 1919869); also: potency is read from the fitted curve at half-maximal effect; nearly all actives have a fitted effect of over 35% in size
# In short: as §1
# [18] = Quantitative High-Throughput drug screen in 47 multiple myeloma cell lines against the NCATS MIPE library collection: XG1_PLB cell viability assay (AID 1919866)
# In short: as §1
# [19] = TFE3-RCC UOK109 viability, measured here: UOK109 Z-AUC
# [20] = TFE3-RCC viability, measured here: UOK124 Z-AUC
# [21] = TFE3-RCC viability, measured here: UOK145 Z-AUC
# [22] = measured here: PEO1 parental Z-AUC
smiles,measurement,setting,value
CS(=O)(=O)N1CCN(Cc2cc3nc(-c4cccc5[nH]ncc45)nc(N4CCOCC4)c3s2)CC1,Potency,[1],0.264 µM (active)
same,Potency,[2]; TFE3-RCC UOK109 viability,0.105 µM (active)
same,z-score,[2]; [19],-1.55
same,z-score,[2]; [20],-1.58
same,z-score,[2]; [21],-1.5
COc1cc2nccc(Oc3ccc(NC(=O)C4(C(=O)Nc5ccc(F)cc5)CC4)cc3)c2cc1OC,Potency,[3],14.8 µM (active)
same,Potency,[4],18.7 µM (active)
same,Potency,[5],18.7 µM (active)
same,Potency,[6],23.5 µM (active)
same,Potency,[7],16.6 µM (active)
same,Potency,[8],20.9 µM (active)
same,Potency,[9],0.743 µM (active)
same,Potency,[10],3.72 µM (active)
same,Potency,[11],20.9 µM (active)
same,Potency,[12],2.96 µM (active)
same,Potency,[1],20.9 µM (active)
same,Potency,[13],23.5 µM (active)
same,Potency,[14],20.9 µM (active)
same,Potency,[15],20.9 µM (active)
same,Z-AUC,[16],-0.0071 (inactive)
same,Z-AUC,[16]; [22],0.252
same,Z-AUC,[16]; measured here: PEO4 Z-AUC,-0.118
CCOC(=O)C1=C(C)NC2=C(C(=O)CC(C)(C)C2)C1c1ccc(-c2ccccc2)cc1 (stereo not given),Potency,[4],3.72 µM (active)
same,Potency,[5],20.9 µM (active)
same,Potency,[6],16.6 µM (active)
same,Potency,[8],26.4 µM (active)
same,Potency,[11],18.7 µM (active)
same,Potency,[17],20.9 µM (active)
same,Potency,[12],20.9 µM (active)
same,Potency,[1],23.5 µM (active)
same,Potency,[14],18.7 µM (active)
same,Z-AUC,[16],0.483 (inactive)
same,Z-AUC,[16]; [22],0.756
same,Z-AUC,[16]; measured here: PEO4 Z-AUC,0.977
Cc1nc2cnc3ccc(C#Cc4cccnc4)cc3c2n1-c1ccc(C(C)(C)C#N)cc1,Potency,[4],0.105 µM (active)
same,Potency,[6],0.0526 µM (active)
same,Potency,[7],3.72 µM (active)
same,Potency,[9],0.0105 µM (active)
same,Potency,[18],0.0105 µM (active)
same,Potency,[10],0.0743 µM (active)
same,Potency,[11],0.0209 µM (active)
same,Potency,[17],0.0132 µM (active)
same,Potency,[12],0.0662 µM (active)
same,Potency,[13],0.187 µM (active)
same,Z-AUC,[16],-0.114 (inactive)
same,Z-AUC,[16]; [22],-0.259
same,Z-AUC,[16]; measured here: PEO4 Z-AUC,-0.412
same,Potency,[2]; TFE3-RCC UOK109 viability,0.118 µM (active)
same,z-score,[2]; [19],-1.96
same,z-score,[2]; [20],-4.34
same,z-score,[2]; [21],-2.15
Cc1ccc(S(=O)(=O)Nc2cc(Cl)ccc2C(=O)Nc2nc(-c3ccccc3)cs2)cc1,Potency,[6],4.69 µM (active)
same,Potency,[7],16.6 µM (active)
same,Potency,[8],20.9 µM (active)
same,Potency,[10],6.62 µM (active)
same,Potency,[17],5.9 µM (active)
same,Potency,[14],10.5 µM (active)
same,Z-AUC,[16],-0.703 (inactive)
same,Z-AUC,[16]; [22],-0.778
same,Z-AUC,[16]; measured here: PEO4 Z-AUC,-1.08
Clc1ccc2ncc(-c3cccc(NC4CNC4)n3)n2c1,Potency,[3],8.33 µM (active)
same,Potency,[4],14.8 µM (active)
same,Potency,[5],23.5 µM (active)
same,Potency,[6],14.8 µM (active)
same,Potency,[8],18.7 µM (active)
same,Potency,[9],8.33 µM (active)
same,Potency,[18],14.8 µM (active)
same,Potency,[10],16.6 µM (active)
same,Potency,[17],16.6 µM (active)
same,Potency,[12],18.7 µM (active)
same,Potency,[1],20.9 µM (active)
same,Potency,[13],23.5 µM (active)
same,Potency,[14],20.9 µM (active)
same,Z-AUC,[16],-0.578 (inactive)
same,Z-AUC,[16]; [22],0.128
same,Z-AUC,[16]; measured here: PEO4 Z-AUC,-0.613
Cc1cc(Nc2cc(CN3CCOCC3)c3nc(C)c(Cc4ccc(Cl)cc4F)n3n2)n[nH]1,Potency,[4],2.64 µM (active)
same,Potency,[5],3.32 µM (active)
same,Potency,[6],16.6 µM (active)
same,Potency,[7],16.6 µM (active)
same,Potency,[8],20.9 µM (active)
same,Potency,[9],13.2 µM (active)
same,Potency,[10],13.2 µM (active)
same,Potency,[11],2.35 µM (active)
same,Potency,[17],5.26 µM (active)
same,Potency,[12],16.6 µM (active)
same,Potency,[13],inactive
same,Potency,[14],1.18 µM (active)
same,Potency,[15],14.8 µM (active)
same,Z-AUC,[16],-0.469 (inactive)
same,Z-AUC,[16]; [22],-0.486
same,Z-AUC,[16]; measured here: PEO4 Z-AUC,-1.95
C=CC(=O)N1CCC[C@@H](n2nc(-c3ccc(Oc4ccccc4)cc3)c3c(N)ncnc32)C1,Z-AUC,[16],0.296 (inactive)
same,Z-AUC,[16]; [22],0.501
same,Z-AUC,[16]; measured here: PEO4 Z-AUC,0.517
